Experimental data from PubChem BioAssay (NCI).
The panel holds about 83,000 compounds, 20% with a hit somewhere; the sample as a whole holds those more often.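 Step 1: grow cells in 96-well plates. Step 2: add test compound at a single concentration. Step 3: incubate 48 h. Step 4: record percent growth.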 The source made the active and inactive calls. Rule for the calls: active = growth percent below 10; inactive = the rest.

system: HL-60(TB) leukemia; assay: NCI-60 one-dose screen, 48 h (100 = growth as untreated, 0 = no growth, -100 = all killed); conditions: 10 µM unless noted

Compound | growth
Cc1ccc(C)c2c1sc1nc(N3CCOCC3)c(C#N)c(=O)n12 | 93.4% (inactive)
Cc1c(Cl)cccc1NC(=O)c1sc2nc3c(cc2c1N)C(=O)CCC3 | -1.76% (active)
Cc1cc(N2CCCCCC2)nc(NC2CCCC(Nc3ccnc4cc(Cl)ccc34)C2)n1 (centres undefined) | -71.3% (active)
[N-]=[N+]=Nc1ncc(-c2ccc(C(F)(F)F)cc2)c(NC2CCCCCC2)n1 | -14.7% [100 µM] (active)
O=S(=O)(O)C(C(I)I)S(=O)(=O)O | 109% (inactive)
N#Cc1cnc2cc(OC[C@@H](O)CO)c(NC(=O)CC3CSSC3)cc2c1Nc1ccc(OCc2cccc(F)c2)c(Cl)c1 | -56.4% (active)
Clc1ccc(-c2nnc(-c3ccco3)o2)cc1 | 94.1% (inactive)
COc1cc(OC)c2c(c1Cl)O[C@]1(C2=O)C(OCc2ccccc2)=CC(=O)C[C@H]1C | -12% (active)
CCOC(=O)c1c(C)n2c(=O)cc(C)c3c(OC(C)=O)c(OC(C)=O)cc1c32 | 0.923% (active)
